# Reference: PubChem BioAssay (NCI)
# About 83,000 compounds went through this panel and 20% of them were active in at least one assay; those are over-represented in the sample as a whole.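 Treatment: one concentration, 48 hours, 96-well format. Scoring: percent growth, with anything below 10 considered active.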 The source made the active and inactive calls.
# Test system: MDA-MB-468 breast
# Assay: NCI-60 one-dose screen, 48 h (100 = growth as untreated, 0 = no growth, -100 = all killed)
# Conditions: 10 µM unless noted
row,Compound,growth
1,CN1CCN(c2ccc([N+](=O)[O-])c3no[n+]([O-])c23)CC1,-70.3% (active)
2,C[C@]12CCC(=O)C[C@@H]1CC[C@@H]1[C@@H]2CC[C@]2(C)[C@@H](OC(=O)N(CCCl)N=O)CC[C@@H]12,-45.8% (active)
3,Cn1cc(C=O)c2nccnc21,98.1% (inactive)
4,C1CNC2CCCC2C1 (centres undefined),97.4% (inactive)
